Compound activity as filed in PubChem.
The full list was thinned out, with hits kept by preference.
Pf apPOL block – Pf-apPOL DNA polymerase inhibition; Recombinant Pf-apPOL, molecular beacon fluorescence, 1.5 h; inhibition, % at 10 µM; 210,000 compounds, 0.25% hits; AID 1794808
mHTT-CaM PPI inh – inhibitors of human mutant huntingtin-calmodulin interaction. P42858. AlphaScreen His-mHTT/GST-CaM binding, luminescence. inhibition, % at 15 µM. 190,000 compounds, 3.6% hits. AID 1671202;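 also: 0% = both proteins with DMSO and 100% = one protein alone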
* marks the source's active call; other numbers are inactive results; / = no result given. Rule as the data show it: active = inhibition above about 50%; inactive = the rest.

SMILES | Pf apPOL block | mHTT-CaM PPI inh
CCn1c(=N)c(C(=O)NC(C)c2ccccc2)cc2c(=O)n3cccc(C)c3nc21 (stereo not drawn) | -6 | 0
Cn1nnc2c(N3CCN(Cc4ccc5c(c4)OCO5)CC3)ncnc21 | -7 | 14
Nc1cc(C(=O)c2ccc(O)c(N)c2)ccc1O | -8 | 17
c1ccc(-c2nnc(-c3ccco3)c(-c3ccco3)n2)nc1 | / | 100*
O=C(NC1CCCCC1)c1cc(S(=O)(=O)N2CCC3(CC2)OCCO3)ccc1F | 1 | 1
CN(C(=O)Cn1cnc2c(-c3ccc(F)cc3)csc2c1=O)c1ccc(F)cc1 | 2 | -18
Cn1cnc2c1CN(C(=O)c1ccc(F)c(F)c1)CC2 | -4 | 11
Cc1cccc(C(=O)N2CCN(C)CC2)c1 | 1 | 0
COc1ccc(-n2nc(C(=O)NCC(=O)NCc3ccccc3OC)c3ccccc3c2=O)cc1 | 0 | -1
Cc1ccsc1CN(C)C1CCN(C)CC1 | -14 | 0
O=C1C(=O)N(C(c2ccccc2)c2ccc(Cl)cc2)c2ccccc21 (stereo not drawn) | -2 | 93*
CN1CCCc2cc(CCNS(=O)(=O)c3cccs3)ccc21 | -5 | 51*
O=C1c2ccccc2C(=O)N1c1cccc(-c2csc(=Nc3ccccc3)n2CCO)c1 | -1 | 31
OCc1ccc(-n2cncn2)cc1 | 0 | /
Cc1nc2ccccc2c2c1C(=O)N(c1ccc(Cl)cc1Cl)C2=O | -4 | -2
COc1ccccc1C1CC(c2ccccc2)Nc2nc(N)nn21 (stereo not drawn) | -1 | -8
O=[N+]([O-])c1cc(C=Nc2ccc(Cl)cc2)ccc1Cl | 2 | 19
O=C(Nc1ccc2[nH]c(=O)[nH]c2c1)c1cccc([N+](=O)[O-])c1 | 0 | -2
O=C(O)[C@H]1CC=C[C@H]2CCN(Cc3ccc(Cl)c(Cl)c3)C(=O)[C@@H]12 | -8 | 35
O=S(=O)(NCc1ccc2c(c1)CCO2)c1cccs1 | 20 | /
Cc1cccc(C)c1NC(=O)CSc1nnnn1-c1ccc(F)cc1F | -6 | -1
COc1ccc(C2=CC(c3cccc(OC)c3OC)n3ncnc3N2)cc1 (stereo not drawn) | -6 | -2
COc1ccc(OC)c(S(=O)(=O)c2ccc([N+](=O)[O-])cc2Cl)c1 | -10 | /
COc1ccc(NC(=O)CN(C)S(=O)(=O)c2ccc3[nH]c4c(c3c2)CCCC4)cc1 | -3 | 56*
CC(=O)NC1=NN(C(C)=O)C2(CCCCC2)S1 | 39 | 2
SMILES | Pf apPOL block | mHTT-CaM PPI inh
COc1cc(-c2nc3ccccn3c2N=Cc2cn[nH]c2-c2ccccc2)ccc1O | -9 | 34
CCCn1c(C(=O)N(C)Cc2ccccc2)cc2sc(C)cc21 | -12 | 91*
CC(=O)Nc1ccc(Cl)c2c1C(=O)c1ccccc1C2=O | 10 | 5
CCCC1CCC2(CCCN2CCOC(=S)Nc2ccccc2Cl)CC1 (stereo not drawn) | -9 | -8
O=C(NCCc1ccccc1)C1CCN(c2ccc3ccccc3c2)C1=O (stereo not drawn) | -1 | 8
CCCS(CC1CC1(Cl)Cl)=NS(=O)(=O)c1ccc(C)cc1 (stereo not drawn) | -1 | 3
CCCCOc1ccc(C2=N/C(=C\c3ccccc3OCC)C(=O)O2)cc1 | 4 | -3
COCC(=O)N1CCc2c(c(C(=O)NCc3ccccc3)nn2C)C1 | 2 | 19
CSc1sc(C(=O)N2CCc3ccccc32)cc1S(=O)(=O)C(C)C | 1 | /
Cc1ccc(CN2CCC(C(=O)N(CCc3ccccc3)Cc3ccccc3)CC2)o1 | 1 | 58*
COc1ccc(/C=C/c2nc3ccccc3[nH]2)cc1 | 4 | -5
CC(C)Cn1cc2c3c(cccc31)CN(C(=O)c1cnccn1)CC2 | -2 | 19
CCn1ncc(Br)c1C(=O)Nc1cccc(C(=O)O)c1 | -3 | 0
CC1CC(=O)N(c2ccc(N3CCN(c4cccc(Cl)c4)CC3)c([N+](=O)[O-])c2)C1=O (stereo not drawn) | -14 | 46
COc1ccc(N2CCN(CC(O)COc3c(OC)cccc3OC)CC2)cc1 (stereo not drawn) | -6 | 7
Cc1ccc2[nH]c3c(c2c1)CC(NC(=O)CC1C=CCC1)CC3 (stereo not drawn) | 6 | 97*
CC(C)(C)n1nc2c(c1NC(=O)c1ccc([N+](=O)[O-])cc1)CSC2 | 4 | 66*
O=C(NCc1ccccc1)c1ccc(NC(=O)N2CC3CCCN3c3ccccc32)cc1 (stereo not drawn) | 2 | 19
CC1(C)CC(=O)C2=C(C1)N=C1c3ccccc3C(=O)C1C2c1ccc(O)c(O)c1 (stereo not drawn) | 12 | 48
Cc1ccnc(Nc2nc(CC(=O)NCCc3cccs3)cs2)c1 | -18 | 15
O=C(CCCc1ccccc1)NC1CCN(c2nnc3ccc(Cl)cn23)CC1 | -1 | 2
Cc1ccc(C)c(N(C)C(=O)C2CCCN(c3ncnc4c3nc3n4CCCCC3)C2)c1 (stereo not drawn) | 3 | 36
CCCN1C(=O)/C(=C\c2nc3ccccc3c(=O)n2-c2ccccc2OC)c2ccccc21 | 1 | 56*
CCN1C(=O)C2(SCCN2C(=O)C2CCCC2)c2cc(F)ccc21 (stereo not drawn) | 1 | 55*
O=C(NCCN1CCOCC1)C(=O)NC1CCCCC1 | -9 | 0
SMILES | Pf apPOL block | mHTT-CaM PPI inh
CCOc1cc(/C=C2/SC(=Nc3ccccc3Cl)NC2=O)ccc1O | -5 | 53*
Cc1ccc(-c2n[nH]c(=O)c3ccccc23)cc1S(=O)(=O)NC(C)C | -1 | 9
C1=CCC(CN2CCN(Cc3ccccn3)CC2)CC1 (stereo not drawn) | 2 | 7
CC(=O)Nc1cc(C)nn1-c1nc2ccccc2[nH]1 | -3 | 0
O=c1[nH]c2ccccc2n1CCCSc1nccc2ccccc12 | -8 | 100*
O=C(Cc1csc(NC(=O)c2ccc3c(c2)OCO3)n1)NCCc1c[nH]c2ccccc12 | -6 | 56*
O=C(Cc1cccc(F)c1)Nc1nnc(C2CC(=O)N(c3ccc(F)cc3)C2)o1 (stereo not drawn) | -3 | 74*
COc1ccc(Cl)cc1NC(=O)C1CC(=O)N(CCc2c[nH]c3ccc(C)cc23)C1 (stereo not drawn) | 0 | 75*
O=[N+]([O-])c1ncn(Cc2cccc(Br)c2)n1 | 3 | -3
Cc1ccc(-c2nc(C(=O)NCc3ccc(F)cc3)cs2)n1C | -5 | 85*
O=C1Nc2ccc(Br)cc2C(c2ccccc2Cl)C1N1CCCCC1 (stereo not drawn) | -7 | 80*
CCOc1cc(/C=C(\C#N)c2nc3ccc(C)cc3[nH]2)cc(I)c1O | -1 | 80*
O=C(NCc1csc(-c2cccs2)n1)C1CCN(C(=O)CCC2CCCC2)CC1 | -9 | 4
COc1cc(CN2CCc3nc(Nc4ccccc4)ncc3C2)ccc1OC(C)C | -1 | 57*
COc1ccc(C2/C=C\CN(CC(C)C)[C@@H](Cc3ccccc3)C(=O)N2Cc2ccc(F)cc2)cc1 (stereo partly drawn) | -3 | -4
OCC[n+]1c(-c2ccc(Br)cc2)csc1Nc1ccccc1 | -12 | 88*
O=C(c1ccc(Cl)cc1)N1CCCC2(CC(c3cccc(Cl)c3)=CO2)C1 (stereo not drawn) | -2 | -9
CC(C)CC(=O)N1CCN(CC2CC=CCC2)CC1 (stereo not drawn) | 91* | 4
O=[N+]([O-])c1ccc(OCC(O)CN2CCN(c3cccc(Cl)c3)CC2)cc1 (stereo not drawn) | -2 | 21
CC(C)C(NC(=O)OC(C)(C)C)C(=O)O (stereo not drawn) | -11 | -6
COc1ccc(OC)c(C2N(c3ccc(Cl)c(Cl)c3)C(=O)C3CCCN32)c1 (stereo not drawn) | -2 | 100*
N#Cc1ccc(-c2ccco2)[nH]c1=O | 33 | /
Cc1ccc(S(=O)(=O)Nc2cccc3cccnc23)cc1 | -45 | 38
Cc1cccn2c(=O)c3cc(C(=O)Nc4ccc(Cl)c(Cl)c4)sc3nc12 | -3 | 1
